For eleven molecules, growth results are on record in PubChem BioAssay (NCI).

Compounds without any hit were thinned out: in the full panel of roughly 83,000, 20% have a hit.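 Plates (96-well) were seeded with cells, treated with compound at one concentration, and incubated for 48 hours before percent growth was determined.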 Unmarked numbers belong to inactive results. The source made the active and inactive calls. The calls were made as follows: active = growth percent below 10; inactive = the rest.

Holding throughout (assay): NCI-60 one-dose screen, 48 h (100 = growth as untreated, 0 = no growth, -100 = all killed)
Conditions in all cases: 10 µM unless noted

Assay [1] deals with NCI-H23 lung.
Assay [2] deals with NCI-H226 lung.
The subject of assay [3] is NCI-H322M lung.
The subject of assay [4] is HOP-62 NSCLC.
Assay [5] has as its system NCI-H460 lung.
The test system of assay [6] is NCI-H522 lung.
For assay [7], the system named is A549/ATCC NSCLC.
Assay [8] has as its system 786-0 renal.
Assay [9] relates to COLO 205 colon.
For assay [10], the system named is DU-145 prostate.
Assay [11] concerns K-562 leukemia.
For assay [12], the system named is MALME-3M melanoma.
The test system of assay [13] is MDA-MB-231 breast.
The subject of assay [14] is RXF 393 renal.
Assay [15] has as its system SF-268 CNS.
Assay [16] has as its system SF-295 CNS.
The subject of assay [17] is SF-539 CNS.
Assay [18] has as its system UACC-257 melanoma.
Assay [19] deals with M14 melanoma.

Regarding `O=c1c2cc(Cl)ccc2oc2ccc(OCCCCCN3CCCCCC3)cc12`, the growth is 87.5% in [1]; 90.1% in assay [2]; 89.6% in assay [3]; 79.7% in assay [4]; 63% in assay [5]; 80.2% in assay [6]. Besides, the growth is 61.2% in assay [7]; 70.2% in [8]; 76.7% in assay [9]; 91.9% in [10]; 34.6% in [11]; 114% in [12]. Further, the growth was 84.4% in [13]; 84.4% in assay [14]; 87.4% in assay [15]; 97.5% in assay [16]; 94.1% in assay [17]; 83.7% in assay [18]. Moreover, the growth in [19] is 45.2%.
With `CC(=O)OC[C@H]1O[C@@H](n2c(=O)cc(N)[nH]c2=O)C(OC(C)=O)[C@@H]1OC(C)=O` (some centres undefined), the growth in assay [1] was 98.5%; in assay [2], 90.6%; in assay [3] it was 105%; in assay [4], 95%; in [5], 107%; in assay [6] it was 100%. The growth is 97.7% in [7]; 102% in assay [8]; 115% in [9]; 108% in assay [10]; 108% in assay [11]; 98.4% in [12]. Further, the growth is 107% in [13]; 104% in assay [14]; 97.9% in assay [15]; 94.2% in assay [16]; 98% in assay [17]; 98% in assay [18]. Also, the growth in [19] was 91.3%.
Turning to `NC(=S)N1N=C(c2ccc(Cl)cc2)CC1c1cc2ccccc2[nH]c1=O` (centres undefined), the growth is 105% in assay [1]; 113% in assay [2]; 97.2% in assay [3]; 102% in [4]; 108% in [5]; 84.2% in [6]. Besides, the growth was 110% in [7]; 98% in assay [8]; 115% in assay [9]; 118% in [10]; 112% in assay [11]; 93.8% in assay [12]. Moreover, the growth is 109% in [13]; 123% in assay [14]; 112% in assay [15]; 108% in assay [16]; 106% in assay [17]; 111% in assay [18]. In assay [19], the growth was 111%.
Consider `COc1ccc(/C(C)=N/NC(=O)c2ccc(S(C)(=O)=O)cc2)cc1OC`, for which the growth in assay [1] is 104%; in assay [2] it was 95.5%; in [3] it was 96.5%; in assay [4], 85.5%; in assay [5] it was 108%; in assay [6], 104%. Moreover, the growth in assay [7] is 96.5%; in assay [8] it was 94.2%; in assay [9] it was 95.3%; in assay [10] it was 95.7%; in assay [11], 69.5%; in assay [12], 98.1%. Besides, the growth was 103% in assay [13]; 114% in [14]; 102% in assay [15]; 98.3% in [16]; 99.1% in [17]; 96.3% in assay [18]. Further, the growth in assay [19] is 97.4%.
For `Nc1nc(N)c2cc(NCc3ccc(Cl)c(Cl)c3)ccc2n1`, the growth in [1] was -88% (active); in assay [2], -74.8% (active); in [3], -79% (active); in assay [4] it was -85.6% (active); in assay [5], -75.7% (active); in assay [6], -69.8% (active). Also, the growth was -90.2% (active) in assay [7]; -89.7% (active) in assay [8]; -90.7% (active) in assay [9]; -94.8% (active) in [10]; -62.2% (active) in assay [11]; -64.9% (active) in assay [12]. For the same molecule, the growth in assay [13] was -86.8% (active); in [14], -82.7% (active); in assay [15], -83.2% (active); in [16], -80.5% (active); in assay [17], -89.9% (active); in assay [18], -83% (active). In addition, the growth in [19] was -84% (active).
`CS(=O)(=O)c1ccc(C(=O)N/N=C/c2ccccc2Cl)cc1`: the growth in assay [1] is 94.8%; in assay [2], 97.4%; in [3], 99.2%; in assay [4], 87.3%; in [5], 101%; in [6] it was 96.4%. The growth was 78.4% in assay [7]; 97.2% in assay [8]; 90.9% in assay [9]; 98.8% in [10]; 67.5% in assay [11]; 100% in assay [12]. For the same molecule, the growth in [13] was 93.6%; in assay [14], 117%; in [15], 100%; in [16] it was 103%; in assay [17] it was 101%; in assay [18], 64.5%. The growth in assay [19] was 91.9%.
On to `C#C[C@]1(O)CC[C@H]2[C@@H]3CC=C4c5sc(-c6cccc(Br)c6)nc5CC[C@]4(C)[C@H]3CC[C@@]21C`, for which the growth in [1] is 82.9%; in [2], 97.9%; in assay [3], 73.5%; in [4] it was 91.5%; in assay [5], 78.1%; in [6], 62.3%. Moreover, the growth was 81.2% in [7]; 51.9% in [8]; 118% in assay [9]; 88.6% in [10]; 6.54% (active) in [11]; 100% in assay [12]. The growth in [13] is 79.9%; in assay [14], 37.3%; in assay [15], 72.4%; in assay [16], 55.5%; in assay [17], 37.6%; in assay [18], 80.7%. Further, the growth in [19] is 69.3%.
Turning to `O=c1c2cc(Br)cc(Br)c2nc(-c2ccc(Cl)cc2)n1/N=C\c1ccccc1F`, the growth in [1] was 62.9%; in assay [2], 51.2%; in assay [3], 52.5%; in assay [4] it was 27.4%; in assay [5] it was 39.1%; in assay [6] it was 51.3%. The growth in assay [7] is 57.1%; in assay [8], -34% (active); in [9], 66.3%; in assay [10], 96%; in assay [11] it was 72.1%; in assay [12], 90.4%. The growth in assay [13] is 55.1%; in assay [14], 72.9%; in assay [15] it was 73.3%; in [16], 29.8%; in assay [17] it was 81.9%; in assay [18] it was 89.9%. In assay [19], the growth was 81.8%.
`CSC1=N/C(=C\c2cccc(OCc3ccc(Cl)cc3)c2)C(=O)N1`: the growth is 82.8% in assay [1]; 75% in [2]; 87.2% in assay [3]; 99.4% in [4]; 81.3% in [5]; 48% in [6]. The growth in assay [7] is 83.4%; in assay [8], 83.8%; in [9], 82.8%; in assay [10], 77.7%; in assay [11], 81.7%; in assay [12] it was 99%. Moreover, the growth is 99.8% in [13]; 104% in assay [14]; 85.3% in assay [15]; 87.6% in assay [16]; 99% in assay [17]; 100% in [18]. Moreover, the growth in [19] was 88%.
For `Clc1ccc(-c2cnc3nonc3n2)s1`, the growth was 74.3% in [1]; 100% in assay [2]; 96.6% in assay [3]; 84.5% in assay [4]; 92.6% in assay [5]; 53.5% in assay [6]. For the same molecule, the growth in assay [7] is 85%; in assay [8] it was 86.1%; in assay [9], 67.6%; in assay [10] it was 89.7%; in assay [11], 41.7%; in assay [12], 83%. Further, the growth in assay [13] is 85.2%; in assay [14], 109%; in [15], 82.7%; in [16], 92.8%; in assay [17], 97.5%; in assay [18], 64.4%. Also, in [19], the growth was 86.6%.
Regarding `CO[C@H](C(=O)[C@@H](O)[C@@H](C)O)[C@@H]1Cc2cc3cc(O[C@H]4C[C@@H](O[C@H]5C[C@@H](O)[C@H](O)C(C)O5)[C@H](O)C(C)O4)c(C)c(O)c3c(O)c2C(=O)[C@H]1O[C@H]1C[C@@H](O[C@H]2C[C@@H](O[C@H]3C[C@](C)(O)C(=O)C(C)O3)[C@@H](O)C(C)O2)[C@H](O)C(C)O1` (some centres undefined), the growth in assay [1] is -7.26% (active); in assay [2], 1.78% (active); in assay [3], 7.31% (active); in assay [4] it was -2.07% (active); in assay [5], 4.88% (active); in assay [6] it was -31.9% (active). Moreover, the growth was 4.12% (active) in assay [7]; 4.11% (active) in assay [8]; -52.4% (active) in [9]; 9.76% (active) in assay [10]; 9.26% (active) in assay [11]; -26.8% (active) in assay [12]. Besides, the growth was 10.6% in assay [13]; -54.2% (active) in assay [14]; 16.4% in assay [15]; 6.84% (active) in assay [16]; 0.369% (active) in [17]; -27.4% (active) in assay [18]. In assay [19], the growth is -27% (active).
